The Inhibition is how much of the control response was suppressed. The low end stands for little suppression, the high end for strong suppression.

What all share (type): functional
Assay [1] has as its system Plasmodium falciparum. Description: GSK_TCMDC: Inhibition of Plasmodium falciparum 3D7 in whole red blood cells, using parasite LDH activity as an index of growth. Test compounds present at 2uM.
In assay [2] the test system is Plasmodium falciparum. As to the kind of experiment: GSK_TCMDC: Inhibition of Plasmodium falciparum Dd2 in whole red blood cells, using parasite LDH activity as an index of growth. Test compounds present at 2uM.
For assay [3], the system named is HepG2. Description: GSK_TCMDC: Percent inhibition of human HepG2 cell line. Test compounds present at 10uM.

Regarding `Cc1cc(Cl)c(S(=O)(=O)NC2CCCC2)cc1OCC(=O)NC1CCCCC1`, the Inhibition was determined as 97% in assay [1], 91% in assay [2] and 19% in assay [3].
The matching figures for `O=C(/C=C/c1ccc(Cl)c(Cl)c1)N1CCC(CCN2CCc3[nH]c4ccccc4c3C2)CC1.O=C(O)C(F)(F)F`: 96%, 0% and 22%.
The matching figures for `Fc1ccccc1C=NN=c1cc[nH]c2ccccc12`: 94%, 26% and 8%.
In the same order, the values of `CCNC(=O)Nc1ccc(-c2cccc(-c3nc4cccc(C)c4[nH]3)c2)cc1` are 91%, 34% and 16%.
As for `COc1cccc(Nc2c(C(N)=O)cnc3ccc(-c4ccccc4)cc23)c1`, the values for the Inhibition in assay [1], in assay [2] and in assay [3] were 98%, 99% and 2%, respectively.
The matching figures for `CN(CCCN)CCCNc1ccnc2cc(Cl)ccc12`: 100%, 0% and 1%.
In the same order, the values of `CN1Cc2ccc(NS(=O)(=O)c3ccc(-c4ccoc4)cc3)cc2C1.Cl` are 97%, 2% and 0%.
In the same order, the values of `CCOc1cc(Cl)c(C(C)NC(=O)c2ccccc2)cc1OCC` (stereo not given) are 91%, 49% and 0%.
For `COc1ccc(CCNC(=O)c2ccccc2O)cc1-c1ccc(C(C)(C)C)cc1`, the Inhibition is reported as 95% in assay [1], 96% in assay [2] and 25% in assay [3].
With `CC(C)COc1ccc2ccccc2c1CNCCCCCCNCc1c(OCC(C)C)ccc2ccccc12.CS(=O)(=O)O`, the Inhibition in assay [1] is given as 90%; in assay [2], 95%; in assay [3], 99%.
The matching figures for `CCN1CCN(Cc2ccc3nc(-c4cc(C)n(Cc5cc(Cl)ccc5OCc5ccccc5)n4)[nH]c3c2)CC1.Cl`: 100%, 97% and 11%.
Turning to `CN(CCCN(C)c1cc(NC(=O)c2ccc(F)cc2)ccn1)Cc1cccc(F)c1.O=C(O)C(F)(F)F`, the figures for the Inhibition in assay [1], in assay [2] and in assay [3] were 83%, 60% and 0%, respectively.
As to `COc1ccc2nccc([C@H](O)CN3CCC(NCc4ccc5c(c4C)OCCO5)CC3)c2n1.Cl`, the Inhibition is reported as 94% in assay [1], 6% in assay [2] and 26% in assay [3].
For the molecule `Cc1cccc(Nc2c(-c3cc(Br)ccc3O)nc3ncccn23)c1`, the Inhibition in assay [1] is on record as 100%; in assay [2], 98%; in assay [3] it was 0%.
In the same order, the values of `CCC(=O)Nc1ccc(Nc2nc(C)cc(N3CCCC3)n2)cc1` are 91%, 2% and 34%.
Consider `CN(C)CCNc1ncnc2c1[nH]c1ccc(Cl)cc12`, for which the results for the Inhibition in assay [1], in assay [2] and in assay [3] were 100%, 8% and 7%, respectively.
As for `CN1CCN(C(C(=O)NCc2cc(Cl)cc(Cl)c2)c2ccc(Nc3cccc(C(F)(F)F)c3)cc2)CC1` (stereo not given), the Inhibition stood at 85% in assay [1], 98% in assay [2] and 49% in assay [3].
As to `CCCC(C)Nc1nc(C)cc(N[C@@H](Cc2ccccc2)C(=O)Nc2ccc(OC)cc2)n1.O=C(O)C(F)(F)F` (stereo not given in full), the Inhibition in assay [1] worked out at 100%; in assay [2], 72%; in assay [3] it was 24%.
For `CCCCOc1ccc(C(O)C(CN2CCCCC2)c2ccccc2)cc1` (stereo not given), the Inhibition in assay [1] is reported as 90%; in assay [2] it was 84%; in assay [3], 7%.
In the same order, the values of `Cc1cc(C)c(NC(=O)N2CCCN(CCCCCNC(=O)/C=C/c3ccc(Cl)c(Cl)c3)CC2)c(C)c1` are 91%, 0% and 12%.
With `CCCCCCOc1ccc(/C(N)=N\Cc2ccccc2)c2c1CCCC2.Cl`, the Inhibition is given as 96% in assay [1], 35% in assay [2] and 62% in assay [3].
On to `O=C(Nc1ccc(Cn2ncc(N3CCCNCC3)c(Cl)c2=O)cc1)Nc1ccc(OCc2ccccc2)cc1.O=C(O)C(F)(F)F`, for which the Inhibition in assay [1] is on record as 90%; in assay [2], 32%; in assay [3] it was 15%.
For `O=C(NCc1ccc(Cl)c(Cl)c1)c1ccc(-c2nc3cc(F)c(F)cc3[nH]2)cc1`, the values for the Inhibition in assay [1], in assay [2] and in assay [3] were 81%, 12% and 0%, respectively.
In the same order, the values of `COc1ccc2c(N/N=C/c3ccccc3[N+](=O)[O-])cc(C)nc2c1` are 100%, 100% and 14%.
In the same order, the values of `CN(C)CCOc1ccc(-c2cc(-c3ccc(Cl)c(O)c3)c(-c3ccncc3)o2)cc1.Cl` are 100%, 99% and 39%.
In the same order, the values of `COC(=O)[C@@H](NC(=O)[C@H](CC(C)C)Nc1ccc(C#N)c2ccccc12)c1ccc(O)cc1.O=C(O)C(F)(F)F` are 98%, 87% and 4%.
As for `O=C(Nc1cccc(-c2ccc(-c3nc4cc(C(F)(F)F)ccc4[nH]3)cc2)c1)Nc1ccc(F)c(F)c1F`, the values for the Inhibition in assay [1], in assay [2] and in assay [3] were 100%, 99% and 45%, respectively.
`O=C(Nc1cccc(OCCN2CCCC2)c1)Nc1ccc(Cl)c(Cl)c1.O=C(O)C(F)(F)F`: the figures for the Inhibition in assay [1], in assay [2] and in assay [3] were 98%, 22% and 3%, respectively.
The matching figures for `Cl.Cn1ncc2c3c(CCN4CCC(NCc5cc6c(cn5)OCCO6)CC4)c(Cl)cnc3ccc21`: 95%, 34% and 1%.
Consider `CCCCCN1CCC(NS(=O)(=O)c2cccc(C(=O)Nc3ccc(Cl)cc3)c2)CC1.O=C(O)C(F)(F)F`, for which the Inhibition in assay [1] was 88%; in assay [2], 29%; in assay [3], 24%.

The values above are taken from ChEMBL document CHEMBL1157539, “Thousands of chemical starting points for antimalarial lead identification” (Nature, 2010).
